Assay results: the supplement of paper PMC13380429

Experiments:
[1] = tested on: Vero E6 infected with SARS-CoV-2; experiment: morphology score (similarity to uninfected cells); higher = more like uninfected cells; conditions: 24 h
[2] = tested on: Vero E6 infected with SARS-CoV-2; experiment: SARS-CoV-2 infection rate relative to infected DMSO; higher = more infection, active = 60 or less; conditions: 24 h

Compound | morphology score [1] | SARS-CoV-2 infection rate [2]
C[C@@H](CN(C)C)CN1c2ccccc2Sc2ccccc21 (racemic) [alimemazine] (0.833333 µM) | -0.144 | 105% (inactive)
CC(C)C[C@H](NC(=O)[C@@H](COC(C)(C)C)NC(=O)[C@H](Cc1ccc(O)cc1)NC(=O)[C@H](CO)NC(=O)[C@H](Cc1c[nH]c2ccccc12)NC(=O)[C@H](Cc1cnc[nH]1)NC(=O)[C@@H]1CCC(=O)N1)C(=O)N[C@@H](CCCNC(=N)N)C(=O)N1CCC[C@H]1C(=O)NNC(N)=O [goserelin-acetate] (10 µM) | 0.0827 | 109% (inactive)
NS(=O)(=O)c1cc2c(cc1Cl)NC(CC1CCCC1)NS2(=O)=O (stereo not drawn) [cyclopenthiazide] (10 µM) | 0.129 | 100% (inactive)
Nc1cc(-c2ccncc2)c[nH]c1=O [amrinone] (10 µM) | 0.00166 | 112% (inactive)
Cc1[nH]nc(C(F)(F)F)c1Cc1sc2c(c1C(=O)N1C[C@](C)(O)CO1)c(=O)n(C)c(=O)n2C(C)C (10 µM) | 0.0405 | 101% (inactive)
CCOC(=O)[C@@](C)(N)Cc1ccc(O)c(O)c1 [methyldopate] (10 µM) | 0.0423 | 108% (inactive)
O=C(O)CCCO (10 µM) | 0.0908 | 104% (inactive)
CCOC(=O)c1ccccc1OC(N)=O [ethyl-2-(carbamoyloxy)benzoate] (10 µM) | -0.102 | 108% (inactive)
N#C/C(=C\c1cn(-c2ccccc2)c2ccccc12)C(=O)O (10 µM) | -0.0582 | 99.5% (inactive)
